Results published in the OligoGym collection.

Target: SELO
Assay: pooled miR-30 sensor sort-seq; sequence = guide strand
Settings: shRNA
Also: reference of the scale not given here.

Row | Sequence | sensor-assay potency score (higher = more potent)
1 | TTCGCTGCATAGAAACTCCCGG | 0.0168
2 | TTGCCGCTGAAGAACAGCGCGG | -1.34
3 | TTTCTCTGCACGCTGTCGCTGG | -0.303
4 | AACACGTCGCGCACCACCGTGG | -0.914
5 | TTGTCGGTGTTGAGCACGCCGT | -1.37
6 | TCGCTGCATAGAAACTCCCGGA | -0.819
7 | TTCCTCAGCACGTACTTCGGGT | -0.346

Target: SEMA3B
Assay: as above
Settings: shRNA

Row | Sequence | sensor-assay potency score (higher = more potent)
8 | TTGGTGGAACTGAAGGTGCCAA | -0.717
9 | TTCAGGAACGTCGTCCACTTGT | -0.531
10 | TAGATTTTGTCGTCGTCTGGGT | 0.074
11 | TTGGAAGAAATTTGCATGCTGG | 0.12
12 | ATGCTGTACACGCACACCGCAG | -1.8
13 | TCTCCGGAGCACAACGTGCTGG | -0.802
14 | TACCTTGACAAACTTGGGCTCA | -0.131
15 | TCACACTCCAGAAAGGCGCTGC | 0.144
16 | TACTTTAGTACAGTCGGCCTGC | 0.558
17 | TTGCATGCTGGTGACAGCGGCC | -0.767
18 | TTGTGTTCCAGCAGCGCGGGAC | -0.691
19 | AACTGGATGACATCGTCTGGGA | -0.898

Target: SEMA5A
Assay: as above
Settings: shRNA

Row | Sequence | sensor-assay potency score (higher = more potent)
20 | TATCGTTCTTGCACACCCGGGC | -0.125
21 | TAGAACAGTACCGCATTTCGAT | -0.368
22 | TTATGAAATATTATGGACCTAT | -0.515
23 | ATTAGAGTCAAACACACACGGC | -0.728
24 | TTTCGATTCTCTGTCTTCCCAC | 0.0611
25 | TTGAAGACGCACACAGCTGAGG | -0.713
26 | TTAGAGTCAAACACACACGGCC | -0.151
27 | ATATCGTTCTTGCACACCCGGG | -1.15
28 | TTGCAGTATCTTTCCTCGCGGT | -0.492
29 | TCTTCCAGCAAACAGCTGCTTG | -1.24
30 | ATCTCTTCCAGCAAACAGCTGC | -0.82
31 | TTCTTCGCTCTGAACTCCCGTA | -0.152

Target: SEMA6D
Assay: as above
Settings: shRNA

Row | Sequence | sensor-assay potency score (higher = more potent)
32 | TTGGGTGGTAGCTCTTTCCGAC | -0.271
33 | TTGATTTGTATTATGTCTGTAA | 0.267
34 | TACTGTATAAACTTGATCCCTG | 0.49
35 | TATTCTAAGGTACTCAACCTGT | -0.752
36 | TAATAGACTGCAGAACATCAAA | -1.03
37 | TTTTTTTTGACATTTGTGCAAG | -0.63
38 | TACTTTTTCAATGTCATCCATG | -0.449
39 | TTTAGGAGAATCAATATTCTGT | -0.109
40 | TATGTCTGTAATAGACTGCAGA | -0.657
